By IC50 is commonly meant the midpoint of a concentration-inhibition curve.

This is one part of the list. A number with no mark means an inactive call. The source made the active and inactive calls. No stated cut-off is given here; in the data, active means IC50 below about 20 µM; inactive means the rest.

The test is described as follows: mitochondrial permeability transition pore inhibitors, dose response, biochemical, absorbance, uHTS hits (AID 651561). The settings on record: isolated mitochondria swelling.
In the case of `O=Cc1cn(Cc2ccc(F)cc2Cl)c2ccccc12`, the IC50 is 32.3 µM. On to `CC(Cc1ccccc1)NCCC(c1ccccc1)c1ccccc1` (stereo not drawn), for which the IC50 is 4.21 µM (active).

On to `COc1ccc(C2NCc3ccc4c(c3-n3cccc32)OCO4)cc1OC` (stereo not drawn), for which the IC50 was 26.9 µM.

For the origin of these results see PubChem BioAssay AID651561 (Sanford-Burnham Center for Chemical Genomics, 2012).
